# A selection: hits, their analogues and other compounds. The true share with any hit is near 3.5%.
# MITF inh: MITF inhibitors, primary screen, biochemical, AlphaScreen, human; Microphthalmia-associated transcription factor (Homo sapiens), O75030; inhibition, % at 2.6 µM; actives 0.91% (n = 650,000); AlphaScreen MITF homodimerization, bead proximity signal; in the data active = inhibition above about 50%;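 note: 0% = vehicle wells with protein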
# TEAD-YAP inh: TEAD-YAP interaction inhibition, primary screen, TEAD-YAP interaction inhibitor project, luminescence, HEK-TIYL cells; inhibition, % at 9.12 µM; TEAD-Gal4/YAP UAS-luciferase luminescence; actives 1.4% (n = 640,000); in the data active = inhibition above about 32%;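 note: 0% = median of test compound wells and 100% = reference inhibitor wells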
# FBW7 act: FBW7 E3 ligase activators, primary screen, biochemical, AlphaScreen, human. F-box/WD repeat-containing protein 7 (Homo sapiens), Q969H0. AlphaScreen FBW7–phospho-cyclin E peptide binding, activator screen. normalized activity (activation), % at 26.1 µM. actives 0.13% (n = 650,000). AID 1259310, 2017; in the data active = normalized activity above about 1.9%;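 note: purified mutant Fbw7 with reduced substrate affinity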
# GPR151 ag: activators of human GPR151, primary screen, cell-based, PathHunter beta-arrestin, luminescence | G-protein coupled receptor 151 (Homo sapiens), Q8TDV0 | PathHunter beta-arrestin GPR151 cells | activation, % at 11.2 µM | actives 1% (n = 650,000) | AID 1508602, 2020; in the data active = activation above about 4.9%;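 note: 0% = median of compound wells and 100% = cells with positive control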
# Target sequence (Q8TDV0 whole entry, looked up): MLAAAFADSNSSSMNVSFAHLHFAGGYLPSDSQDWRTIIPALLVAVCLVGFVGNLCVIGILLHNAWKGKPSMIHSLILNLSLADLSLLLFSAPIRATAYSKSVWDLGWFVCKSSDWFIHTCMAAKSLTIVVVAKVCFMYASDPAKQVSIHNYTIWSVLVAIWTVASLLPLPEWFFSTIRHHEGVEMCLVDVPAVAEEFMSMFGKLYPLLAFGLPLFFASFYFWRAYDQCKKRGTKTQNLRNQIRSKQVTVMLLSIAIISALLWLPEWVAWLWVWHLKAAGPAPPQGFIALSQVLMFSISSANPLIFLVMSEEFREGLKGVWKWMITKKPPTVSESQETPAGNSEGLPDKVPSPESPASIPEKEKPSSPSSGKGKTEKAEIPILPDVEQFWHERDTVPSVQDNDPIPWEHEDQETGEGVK
# GPR151 conf act: GPR151 activators, triplicate retest, confirmation, cell-based, PathHunter beta-arrestin, luminescence; shares compounds with GPR151 ag; GPR151 PathHunter beta-arrestin cells, 90 min; % of EA-reagent control over plate median; activation, % at 11.2 µM; 6,700 tested, under 10 active;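 active = mean percent activation across replicates above the confirmation screen cutoff of 4.91%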
# GPR119 counter: GPR119 activators in beta-arrestin cells, counter-screen for GPR151 activator project, cell-based, PathHunter beta-arrestin, luminescence, triplicate | activation, % at 11.2 µM | 90 min; 0 = compound-well median, 100 = enzyme-acceptor control | actives 0.3% (n = 6,700) | shares compounds with GPR151 ag;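 active = mean percent activation in the counterscreen above 29.09%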;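 note: counterscreen on off-target GPR119 to flag nonselective hits from the GPR151 activator screen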
# Numbers without * were called inactive; / = no result shown.
SMILES,MITF inh,TEAD-YAP inh,FBW7 act,GPR151 ag,GPR151 conf act,GPR119 counter
Cc1ccc(-n2nc3c(c2NC(=O)c2cc([N+](=O)[O-])ccc2Cl)CS(=O)(=O)C3)cc1,5.0,16.3,-0.3,2.0,/,/
Cc1ccc(S(=O)(=O)N(CC(=O)NC2CC2)c2ccccc2Cl)cc1,-4.5,2.8,-0.2,0.0,/,/
CCCCCCc1cc(O)c2c(C)cc(=O)oc2c1,-4.4,-1.4,0.1,7.0*,0.1,12.4
CCOc1cc(CN2CCN(Cc3ccc4c(c3)OCO4)CC2)ccc1OC,31.0,3.0,-0.1,3.1,/,/
CC(=O)Nc1ccc(-c2nc3cc(C)ccc3o2)cc1,-2.4,-46.5,0.1,-1.4,/,/
CSC1=NSC2=NC(=O)/C(=C\c3ccc([N+](=O)[O-])cc3)C(=N)N12,4.7,-42.6,-0.3,10.5*,1.8,1.1
CCN1CCN(C(C)C(=O)Nc2ncc(C)s2)CC1 (stereo unspecified),15.9,3.8,0.0,7.0*,1.1,12.5
COc1ccc(N2CC(c3nc(-c4cc(OC)c(OC)c(OC)c4)no3)CC2=O)cc1Cl (stereo unspecified),-2.9,-3.7,0.5,-1.5,/,/
CCCNc1ncnc2c1cnn2-c1ccccc1,12.7,8.0,0.2,-2.6,/,/
COc1ccc(/C(O)=C2/C(=O)C(=O)N(CCN3CCOCC3)C2c2ccc(C(C)(C)C)cc2)cc1 (stereo unspecified),9.8,2.7,-0.1,7.0*,-0.7,-5.0
Cn1c(=O)c(=O)n(C)c2cc(S(=O)(=O)CCC(=O)NCC3CCCO3)ccc21 (stereo unspecified),-11.3,-4.1,-0.1,0.7,/,/
O=S(=O)(Nc1ccc2cn[nH]c2c1)c1ccc2ccccc2c1,0.7,3.5,0.1,1.4,/,/
O=C([C@H](O)c1ccccc1)N1CCN(c2ccc3[nH]ncc3c2)CC1,17.5,-6.2,-0.3,0.7,/,/
Cc1ccc(S(=O)(=O)NCc2ccc(C(=O)NCc3ccc(F)cc3)cc2)cc1,12.4,-2.6,0.5,1.1,/,/
CC(=O)Nc1ccc(NC(=O)COC(=O)c2ccc3c(c2)nc(C)n3-c2ccccc2)cc1,-0.5,1.9,-0.1,10.7*,0.5,7.6
CSc1nc2sccn2c(=O)c1C(=O)NC1CCC(O)CC1 (stereo unspecified),-4.9,2.5,0.0,6.8*,0.2,8.6
CCOc1ccc(S(=O)(=O)N2CC=C(c3ccccc3)CC2)c2cccnc12,13.1,-18.1,0.0,0.5,/,/
COc1cc(OC)c(NC(=O)Cn2cnc3scc(-c4ccccc4)c3c2=O)cc1Cl,-10.8,14.3,0.0,0.1,/,/
O=C(OCc1cccc(F)c1)c1cc(Br)ccc1O,-16.1,-5.7,0.2,0.4,/,/
O=C(Nc1cccc(F)c1)c1cc(S(=O)(=O)N2CCc3ccccc32)ccc1F,-13.3,8.6,0.6,-1.0,/,/
O=C(NCc1ccccc1)c1nn(C23CC4CC(CC(C4)C2)C3)cc1[N+](=O)[O-],5.6,7.1,-0.1,5.6*,-0.6,0.9
CCOC(=O)C1=C(C)OC(N)=C(C#N)C1c1ccccc1C(F)(F)F (stereo unspecified),3.1,-0.3,-0.1,7.1*,0.1,-4.7
Cc1cccc(C)c1-n1c(=S)sc2c(=O)n(CCc3ccccc3)c(SCc3nc4ccccc4[nH]3)nc21,15.4,5.4,0.1,-0.3,/,/
COC(=O)COc1ccc(S(=O)(=O)NCCC2=CCCCC2)cc1C,2.1,-0.9,0.3,29.7*,0.2,1.7
Cc1ccc(Oc2nc3ccccn3c(=O)c2/C=C(\C#N)C(=O)N2CCOCC2)cc1,3.2,1.7,0.4,4.9*,-0.8,-9.7
SMILES,MITF inh,TEAD-YAP inh,FBW7 act,GPR151 ag,GPR151 conf act,GPR119 counter
CCN(CC)P(=O)(c1nc2ccccc2n1CC)N(CC)CC,0.6,3.1,0.0,5.6*,-0.3,-2.1
CCOC(=O)C1CCN(Cc2ccc(Cl)cc2Cl)CC1,39.4,-1.4,0.1,0.4,/,/
c1cc(-c2cncc(N3CCOCC3)c2)nc(Nc2ccc(-c3ncn[nH]3)cc2)n1,18.6,20.0,0.3,1.1,/,/
CC[n+]1c(-c2ccc(C)cc2)csc1Nc1c(C)cc(C)cc1C,21.9,5.1,0.1,2.9,/,/
CCN(CC)c1nc(NCCCN2CCCC2=O)nc(NCc2nc3ccccc3[nH]2)n1,-0.1,-1.2,0.0,6.9*,-1.0,1.1
Cc1cc(C=C2C(=O)NC(=S)NC2=O)c(C)n1-c1ccc([N+](=O)[O-])cc1,1.4,-14.1,-0.2,6.1*,0.3,6.9
O=C(N/N=C/c1cc(Cl)cc([N+](=O)[O-])c1O)c1ccccc1O,6.9,-1.4,-0.5,5.1*,-0.9,4.0
CS(=O)(=O)N1CCN(C(=O)c2cccc(C(F)(F)F)c2)CC1,-7.7,5.6,0.0,0.0,/,/
CSc1ncc(Cl)c(C(=O)N2CCN(C)CC2)n1,-13.2,3.5,0.1,0.3,/,/
COc1ccc2nc(NC(=O)CSc3nc4ccc([N+](=O)[O-])cc4[nH]3)sc2c1,4.8,-21.0,0.1,-0.7,/,/
Fc1ccc2c(c1)nc(NC1CCCCC1)c1nccn12,-0.4,2.5,0.0,5.1*,-0.6,-1.6
CCOC(=O)C1=C(c2ccccc2)N=c2s/c(=C/c3cccs3)c(=O)n2C1c1cccs1 (stereo unspecified),7.8,4.2,0.2,4.2,/,/
Cc1sc2nc(Cc3ccccc3)nc(Nc3ccc(F)c(Cl)c3)c2c1C,-4.3,6.2,-0.1,-0.6,/,/
COc1cccc(C(=O)/C=C/Nc2cc(Cl)ccc2OC)c1,12.3,-33.9,0.4,-3.1,/,/
CC(C)NC(=O)c1cccc(NC(=O)Nc2ccc(-c3cn[nH]c3)cc2OCCN(C)C)c1,-38.3,-2.4,-0.2,5.3*,0.8,-2.8
COc1ccc(Cl)cc1C(=O)Nc1nc2ccc(S(C)(=O)=O)cc2s1,5.5,-3.3,0.1,-0.6,/,/
Cc1cc(C(=O)N2C=CC(C(F)(F)F)=NCC2)nn1C,3.9,-3.1,-0.1,5.0*,-0.2,-3.0
O=C(Oc1ccc(OC(=O)c2ccncc2)cc1)c1ccncc1,8.9,-7.7,-0.1,10.2*,-1.3,-14.7
O=C(CSc1nc2ccccc2c(=O)[nH]1)N1CCc2ccccc2C1,14.6,-2.1,0.0,0.1,/,/
CCC(C)(C)NC(=O)c1ccc(C)c(C)c1,13.3,-9.4,0.0,2.3,/,/
CN(C)c1cccc(C(=O)OCC(=O)c2cc3ccccc3o2)c1,7.8,18.3,0.2,5.2*,-1.1,-4.8
O=C(CC12CC3CC(CC(C3)C1)C2)Nc1cccc2ncccc12,0.6,-9.1,-0.1,6.3*,0.2,5.1
